Results from PMC7862700, “An all-to-all approach to the identification of sequence-specific readers for epigenetic DNA modifications on cytosine”.

Tests used:
Assay in all cases: DAPPL (digital affinity profiling via proximity ligation, sequencing); 10 mM Tris-HCl pH 7.5, 50 mM NaCl, 1 mM DTT, 4% glycerol, room temperature, 30 min; GST-TFs on glutathione beads, 16-mer random dsDNA library, 0.1% formaldehyde crosslink after washing; high values mean tight binding
Settings in all cases: protein: recombinant; tags: N-terminal GST; dsDNA, one strand shown
FLI1 = molecular target: T1, FLI1 (Homo sapiens, UniProt Q01543 1-452)
T1 sequence: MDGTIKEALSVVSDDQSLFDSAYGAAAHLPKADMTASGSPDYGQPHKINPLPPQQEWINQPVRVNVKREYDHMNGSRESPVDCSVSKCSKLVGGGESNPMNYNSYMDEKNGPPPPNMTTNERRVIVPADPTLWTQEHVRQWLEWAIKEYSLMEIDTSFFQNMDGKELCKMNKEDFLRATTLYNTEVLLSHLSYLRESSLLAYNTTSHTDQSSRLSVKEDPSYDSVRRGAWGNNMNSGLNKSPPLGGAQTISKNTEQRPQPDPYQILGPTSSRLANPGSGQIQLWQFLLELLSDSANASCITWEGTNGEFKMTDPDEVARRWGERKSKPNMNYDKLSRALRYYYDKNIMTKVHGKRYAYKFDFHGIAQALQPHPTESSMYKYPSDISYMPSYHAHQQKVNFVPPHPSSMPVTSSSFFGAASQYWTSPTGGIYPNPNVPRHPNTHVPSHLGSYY
Method in brief: (§1)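 Pools were built from human transcription factors expressed in yeast as GST fusions, captured on glutathione beads and DNA-barcoded, along with a tag-only sample. Incubation with 200 nmole of a 16-mer random double-stranded DNA library lasted 30 min at room temperature in Tris/NaCl/DTT/glycerol buffer, and was followed by washing, 0.1% formaldehyde crosslinking, proximity ligation, PCR amplification and Illumina NextSeq500 sequencing. Binding signal is the quotient of each hexamer's read frequency for a factor and its frequency for the tag-only sample.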

ELK1 = molecular target: T2, ELK1 (Homo sapiens, UniProt P19419 1-428)
T2 sequence: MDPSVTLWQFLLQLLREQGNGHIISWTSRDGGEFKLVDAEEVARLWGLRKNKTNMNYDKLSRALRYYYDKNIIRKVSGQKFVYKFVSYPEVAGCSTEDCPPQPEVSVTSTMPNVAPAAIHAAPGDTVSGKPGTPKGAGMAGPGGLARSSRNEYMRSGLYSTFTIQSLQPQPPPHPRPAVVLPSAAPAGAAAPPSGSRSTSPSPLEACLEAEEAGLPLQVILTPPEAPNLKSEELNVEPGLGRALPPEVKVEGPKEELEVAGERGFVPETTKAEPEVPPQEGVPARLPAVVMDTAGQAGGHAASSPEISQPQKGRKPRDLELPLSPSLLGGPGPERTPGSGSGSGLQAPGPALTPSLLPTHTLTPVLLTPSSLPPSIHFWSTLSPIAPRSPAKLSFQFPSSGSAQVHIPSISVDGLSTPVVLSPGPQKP
Method in brief: as §1

GABPA = molecular target: T3, GABPA (Homo sapiens, UniProt Q06546 1-454)
T3 sequence: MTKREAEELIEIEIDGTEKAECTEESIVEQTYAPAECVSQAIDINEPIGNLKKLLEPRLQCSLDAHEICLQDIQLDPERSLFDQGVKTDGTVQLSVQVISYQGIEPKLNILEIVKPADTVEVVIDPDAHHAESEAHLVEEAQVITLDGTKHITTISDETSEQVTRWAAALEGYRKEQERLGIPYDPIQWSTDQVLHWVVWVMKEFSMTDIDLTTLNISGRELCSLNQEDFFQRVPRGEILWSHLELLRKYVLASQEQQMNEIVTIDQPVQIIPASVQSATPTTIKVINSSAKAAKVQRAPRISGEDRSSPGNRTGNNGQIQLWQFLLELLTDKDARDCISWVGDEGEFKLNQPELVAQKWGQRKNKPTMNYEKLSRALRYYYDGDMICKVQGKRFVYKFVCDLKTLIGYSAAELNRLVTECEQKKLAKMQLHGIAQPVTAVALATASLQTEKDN
Method in brief: as §1

ERG = molecular target: T4, ERG (Homo sapiens, UniProt P11308 1-479)
T4 sequence: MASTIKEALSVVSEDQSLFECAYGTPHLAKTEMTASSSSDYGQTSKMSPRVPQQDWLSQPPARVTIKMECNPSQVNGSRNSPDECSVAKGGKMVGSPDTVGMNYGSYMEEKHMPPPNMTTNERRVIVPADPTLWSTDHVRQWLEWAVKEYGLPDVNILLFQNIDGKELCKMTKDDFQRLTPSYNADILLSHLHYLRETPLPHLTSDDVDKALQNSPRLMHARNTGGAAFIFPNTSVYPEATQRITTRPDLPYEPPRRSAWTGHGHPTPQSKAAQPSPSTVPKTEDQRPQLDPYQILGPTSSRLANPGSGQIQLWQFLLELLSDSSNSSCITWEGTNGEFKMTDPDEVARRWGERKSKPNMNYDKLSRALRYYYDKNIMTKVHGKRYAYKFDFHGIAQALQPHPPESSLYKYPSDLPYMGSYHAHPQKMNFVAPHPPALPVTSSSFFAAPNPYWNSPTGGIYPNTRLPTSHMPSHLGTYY
Method in brief: as §1

ELF1 = ELF1 (Homo sapiens, UniProt P32519 1-619)
Sequence of ELF1 (P32519 whole entry): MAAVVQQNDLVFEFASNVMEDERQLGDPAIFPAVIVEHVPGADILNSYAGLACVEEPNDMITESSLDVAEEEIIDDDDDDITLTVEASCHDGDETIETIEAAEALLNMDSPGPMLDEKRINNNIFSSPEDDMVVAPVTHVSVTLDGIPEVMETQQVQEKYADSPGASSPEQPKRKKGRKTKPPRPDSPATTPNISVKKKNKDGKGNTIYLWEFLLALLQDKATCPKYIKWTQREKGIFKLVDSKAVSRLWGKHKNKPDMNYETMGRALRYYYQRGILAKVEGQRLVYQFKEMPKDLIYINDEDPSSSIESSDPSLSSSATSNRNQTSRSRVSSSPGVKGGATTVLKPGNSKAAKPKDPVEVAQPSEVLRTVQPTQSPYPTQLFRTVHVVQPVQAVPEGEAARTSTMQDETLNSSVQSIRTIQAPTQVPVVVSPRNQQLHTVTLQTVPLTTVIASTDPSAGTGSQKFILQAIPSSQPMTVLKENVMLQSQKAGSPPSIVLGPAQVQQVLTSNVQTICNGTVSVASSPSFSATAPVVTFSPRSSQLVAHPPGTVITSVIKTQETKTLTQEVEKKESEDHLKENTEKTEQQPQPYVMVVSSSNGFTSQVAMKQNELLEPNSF
Method in brief: as §1

EHF = molecular target: T5, EHF (Homo sapiens, UniProt Q9NZC4 1-300)
T5 sequence: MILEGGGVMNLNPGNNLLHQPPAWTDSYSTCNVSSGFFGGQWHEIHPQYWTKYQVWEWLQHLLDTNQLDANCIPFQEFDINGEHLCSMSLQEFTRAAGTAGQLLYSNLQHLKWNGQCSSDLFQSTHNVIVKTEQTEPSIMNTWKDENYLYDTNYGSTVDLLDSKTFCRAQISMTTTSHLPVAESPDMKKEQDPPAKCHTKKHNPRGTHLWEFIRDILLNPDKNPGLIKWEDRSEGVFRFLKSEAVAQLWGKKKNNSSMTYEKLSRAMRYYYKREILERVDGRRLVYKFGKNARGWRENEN
Method in brief: as §1

SPI1 = SPI1 (Homo sapiens, UniProt P17947 1-270)
Method in brief: as §1

SPIB = SPIB (Homo sapiens, UniProt Q01892 1-262)
Sequence of SPIB (Q01892 whole entry): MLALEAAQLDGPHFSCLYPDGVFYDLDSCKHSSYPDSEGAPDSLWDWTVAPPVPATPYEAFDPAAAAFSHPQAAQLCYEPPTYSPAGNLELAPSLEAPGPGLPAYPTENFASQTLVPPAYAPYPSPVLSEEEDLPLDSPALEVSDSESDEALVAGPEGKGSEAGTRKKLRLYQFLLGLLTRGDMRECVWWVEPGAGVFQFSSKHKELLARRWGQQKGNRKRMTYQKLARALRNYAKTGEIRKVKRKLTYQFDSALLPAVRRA
Method in brief: as §1

ELK3 = molecular target: T6, ELK3 (Homo sapiens, UniProt P41970 1-407)
T6 sequence: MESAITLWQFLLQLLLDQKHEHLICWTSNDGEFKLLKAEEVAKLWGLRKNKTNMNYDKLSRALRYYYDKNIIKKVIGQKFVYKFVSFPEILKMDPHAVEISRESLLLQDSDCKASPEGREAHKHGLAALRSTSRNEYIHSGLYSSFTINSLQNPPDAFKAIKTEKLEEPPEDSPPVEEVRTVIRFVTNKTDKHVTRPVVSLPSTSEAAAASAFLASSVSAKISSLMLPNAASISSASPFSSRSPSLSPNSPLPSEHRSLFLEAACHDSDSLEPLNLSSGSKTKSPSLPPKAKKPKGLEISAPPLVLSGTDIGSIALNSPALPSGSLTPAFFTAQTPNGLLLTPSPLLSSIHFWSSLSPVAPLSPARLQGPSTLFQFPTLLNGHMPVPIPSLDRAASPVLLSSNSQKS
Method in brief: as §1

ETV5 = ETV5 (Homo sapiens, UniProt P41161 1-510)
Sequence of ETV5 (P41161 whole entry): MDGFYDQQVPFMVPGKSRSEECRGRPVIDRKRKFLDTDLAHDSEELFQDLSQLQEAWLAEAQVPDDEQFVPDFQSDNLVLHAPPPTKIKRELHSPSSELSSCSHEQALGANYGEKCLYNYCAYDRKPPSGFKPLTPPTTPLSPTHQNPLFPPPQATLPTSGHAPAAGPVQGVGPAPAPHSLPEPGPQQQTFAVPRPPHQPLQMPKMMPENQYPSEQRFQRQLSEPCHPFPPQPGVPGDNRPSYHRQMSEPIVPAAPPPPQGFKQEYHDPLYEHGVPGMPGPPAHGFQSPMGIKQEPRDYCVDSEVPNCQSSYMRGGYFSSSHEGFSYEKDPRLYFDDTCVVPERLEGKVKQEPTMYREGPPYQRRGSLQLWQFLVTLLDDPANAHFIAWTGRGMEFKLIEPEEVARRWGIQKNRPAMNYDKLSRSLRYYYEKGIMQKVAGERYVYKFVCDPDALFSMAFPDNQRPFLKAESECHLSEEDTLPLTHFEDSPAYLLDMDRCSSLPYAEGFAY
Method in brief: as §1

TGTAAC
binding signal (FLI1): 1.29 fold enrichment (6-mer frequency, TF over GST control)
binding signal (ELK1): 1.21 fold enrichment (6-mer frequency, TF over GST control)
binding signal (GABPA): 1.09 fold enrichment (6-mer frequency, TF over GST control)
binding signal (ERG): 1.18 fold enrichment (6-mer frequency, TF over GST control)
binding signal (ELF1): 1.28 fold enrichment (6-mer frequency, TF over GST control)
binding signal (EHF): 1.36 fold enrichment (6-mer frequency, TF over GST control)
binding signal (SPI1): 1.36 fold enrichment (6-mer frequency, TF over GST control)
binding signal (SPIB): 1.16 fold enrichment (6-mer frequency, TF over GST control)
binding signal (ELK3): 1.2 fold enrichment (6-mer frequency, TF over GST control)
binding signal (ETV5): 1.24 fold enrichment (6-mer frequency, TF over GST control)
